# Measurements from PubChem BioAssay (Tox21).
# Inconclusive results are not listed. Values without a mark were called inactive. The source made the active and inactive calls. The call rests on the fitted dose curve.
# Target: Beta-2 adrenergic receptor (Homo sapiens) (UniProt P07550)
# Assay: Adrenergic beta2 receptor (ADRB2) small molecule antagonists, cell-based qHTS assay (AID 1963592); further: nearly all actives have a fitted effect of over 50% in size
# Settings: CHO-ADRB2 cells, isoproterenol-stimulated cAMP HTRF ratio, 0.5 h; series mostly up to 92.4 µM; activity change, negative = inhibition: at the top concentration
# From the text: U.S. Tox21 Program National Center for Advancing Translational Sciences [NCATS] Division of Preclinical Innovation [DPI] U.S. Environmental Protection Agency [EPA] National Institutes of Environmental Health Sciences [NIEHS] National Toxicology Program [NTP] U.S. Food and Drug Administration [FDA] Tox21 Assay Overview: Beta adrenergic receptors (Beta-ARs) belong to the G-protein coupled receptor (GPCR) superfamily, includes three subtypes - beta1, beta2, and beta3. Beta1-AR is the predominant receptor subtype expressed in the heart, and beta2-AR is expressed in the kidney, lung, blood vessel and in the heart, and beta3 is found in the adipocytes. Beta1 and 2 ARs couple to Gs protein and elevate cyclic adenosine mono phosphate (cAMP), which activates protein kinase A and leads to the downstream signaling responsible for the physiological actions. Beta-AR agonists or antagonists are the most prescribed therapeutic agents for heart failure and asthma, and these were one of the first target receptors for the rational drug design. Tox21 10K compound library was screened using the cAMP-Gs dynamic assay (Cisbio Bioassays, Shelton, CT) to identify agonists/antagonists of the Gs-coupled human adrenergic, beta2 receptor (ADRB2) in the CHO-ADRB2 cell line (Codex BioSolutions, Inc. Gaithersburg, MD), which stably over-expresses ADRB2. The principle of cAMP-Gs dynamic assay is based on HTRF technology, which facilitates the fluorescence resonance energy transfer (FRET) between donor Europium cryptate and acceptor d2-labeled cAMP. The cAMP generated within cells competes with the red acceptor, d2-labled cAMP, for binding to the monoclonal anti-cAMP-cryptate (Europium donor). An increase in intracellular cAMP leads to the disruption of FRET signal, and the signal is inversely proportional to the cAMP concentration. Propranolol HCl (Sigma-Aldrich, St. Louis, MO) was used as a positive control in the screening.
# Tox21 Assay Protocol Summary: CHO-ADRB2 cells were dispensed at 1,000/well in 4uL assay medium into white/solid 1536-well plates (Greiner Bio-One North America Inc., Monroe, NC) using a Multidrop Combi dispenser (ThermoFisher Scientific, Waltham, MA). The assay plates were incubated at 37C and 5% CO2 for an overnight (18-20hr). Then positive control and test compounds dissolved in DMSO were transferred to the assay plates at 23nL using a Pintool station (Wako, San Diego, CA). Following the compound and positive control transfer, 1uL agonist-stimulation mix containing 1nM Isoproterenol HCl, 100uM IBMX and 25uM Ro-20-1724 was added to each well of the assay plates using BioRAPTR Flying Reagent Dispenser (FRD, Beckman Coulter, Brea, CA). The assay plates were incubated at room temperature for 0.5hr. Then 2.5ul each d2-labled cAMP and anti-cAMP-cryptate solutions were added separately to each well of the assay plates using an FRD and the assay plates were incubated at room temperature for 1hr. The fluorescence signal was measured at two different wavelengths (665nm and 615nm) using an Envision plate reader (Perkin Elmer, Shelton, CT). Data were expressed as the ratio of 665 nm/615 nm.
# On the % scale 0 is the no-effect control and ±100 the full control effect; potency means the concentration at half of the fitted maximal effect.
# Chain of Beta-2 adrenergic receptor (Homo sapiens) (P07550 whole entry, looked up): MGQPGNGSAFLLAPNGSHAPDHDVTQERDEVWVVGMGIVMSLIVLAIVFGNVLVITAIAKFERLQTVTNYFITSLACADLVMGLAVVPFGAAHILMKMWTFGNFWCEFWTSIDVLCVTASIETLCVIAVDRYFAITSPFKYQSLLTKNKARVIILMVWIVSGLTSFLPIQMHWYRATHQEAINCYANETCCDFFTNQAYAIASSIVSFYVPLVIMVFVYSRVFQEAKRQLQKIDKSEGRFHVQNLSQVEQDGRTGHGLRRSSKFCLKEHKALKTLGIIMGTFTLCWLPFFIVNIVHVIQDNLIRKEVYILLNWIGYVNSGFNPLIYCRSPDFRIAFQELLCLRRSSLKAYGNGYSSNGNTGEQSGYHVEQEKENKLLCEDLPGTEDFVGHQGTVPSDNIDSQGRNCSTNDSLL
Compound,"activity change, negative = inhibition",Potency
CC(C=O)Cc1ccc(C(C)C)cc1 (stereo not given),3.47%,–
CC(C)Nc1cccnc1N1CCN(C(=O)c2cc3cc(NS(C)(=O)=O)ccc3[nH]2)CC1,-11.8% [at 42.5 µM],–
O=C1OC(=O)c2cc([N+](=O)[O-])ccc21,-2.79%,–
CCc1ccc(O)c(OC)c1,-3.4%,–
CCN(CC)CCSC(=O)C(c1ccccc1)c1ccccc1,-2.76% [at 42.5 µM],–
CNC(=O)c1cc(Oc2ccc(NC(=O)Nc3ccc(Cl)c(C(F)(F)F)c3)cc2)ccn1,-2.02% [at 42.5 µM],–
CCCCNc1ccc(NCCCC)c2c1C(=O)c1ccccc1C2=O,1.56% [at 19 µM],–
C1OCOCO1,-4.42%,–
CC(=O)CC(=O)OC(C)(C)C,-3.97%,–
CC(C)CC(C)CC(C)CC(C)COC(=O)c1ccccc1C(=O)OCC(C)CC(C)CC(C)CC(C)C (stereo not given),-0.133%,–
CCCCCCCC[P+](CCCCCCCC)(CCCCCCCC)CCCCCCCC,4.41%,–
CC(C)(Oc1ccc(Cl)cc1)C(=O)OCCCOC(=O)C(C)(C)Oc1ccc(Cl)cc1,2.66% [at 42.5 µM],–
CCOC(=O)COC(=O)c1ccccc1C(=O)OCC,-0.707%,–
CCCCCCCCCCCCC,-5.68%,–
CN(C)CCN(Cc1ccsc1)c1ccccn1,0.869% [at 42.5 µM],–
C[N+](C)(C)CCCCCCCCCC[N+](C)(C)C,0.965% [at 42.5 µM],–
Oc1cc(O)c(Cl)cc1Cl,-10.4%,–
O=C(O)CC(C(=O)O)S(=O)(=O)O (stereo not given),2.69%,–
CCCCCCCCCCCCCCCC[N+](C)(C)CCN(Cc1ccc(OC)cc1)c1ncccn1,-3.59% [at 42.5 µM],–
COCCO,3.98%,–

Compound,"activity change, negative = inhibition",Potency
c1cnc2c(n1)CCCC2,-0.54%,–
CC(C)=CC1CC(C)CCO1 (stereo not given),-4.03%,–
COC(=O)C(C)O (stereo not given),-3.07%,–
C[C@H]1C[C@H]2[C@@H]3CCC4=CC(=O)C=C[C@]4(C)[C@H]3C(=O)C[C@]2(C)[C@@]1(O)C(=O)CO,2.66% [at 42.5 µM],–
CCCCCCCC[Si](OCC)(OCC)OCC,-7.91%,–
CCOC(=O)C(=O)CCc1ccccc1,0.0422% [at 42.5 µM],–
COc1ccc2c(c1)C(=O)N(CCc1ccc(S(=O)(=O)NC(=O)NC3CCCCC3)cc1)C(=O)C2(C)C,-8.96% [at 42.5 µM],–
NS(=O)(=O)c1cc2c(cc1Cl)NC(C(Cl)Cl)NS2(=O)=O (stereo not given),-0.779% [at 42.5 µM],–
COc1ccc(C)cc1[N+](=O)[O-],0.276%,–
NC1[C@H]2CN(c3nc4c(cc3F)c(=O)c(C(=O)O)cn4-c3ccc(F)cc3F)C[C@@H]12 (stereo not given in full),-4.75% [at 42.5 µM],–
O=C(O)c1cccc(Cl)n1,-0.91%,–
CCOC(=O)CC(CC(=O)OCC)(OC(C)=O)C(=O)OCC,0.958%,–
CC(CNC1CCCCC1)OC(=O)c1ccccc1 (stereo not given),3.14% [at 42.5 µM],–
CC(C)=CCC/C(C)=C/CC/C(C)=C/C(=O)OCC(=O)[C@@]1(O)CC[C@H]2[C@@H]3CCC4=CC(=O)C=C[C@]4(C)[C@H]3[C@@H](O)C[C@@]21C,-1.56% [at 42.5 µM],–
CCCCc1ccc(N)cc1,0.67%,–
CC1CC(C)C(=O)C1=O (stereo not given),-4.65%,–
COc1ccccc1OCC(O)CN1CCN(CC(=O)Nc2c(C)cccc2C)CC1 (stereo not given),–,11.9 µM (active)
C=CCn1c(=O)n(CC=C)c(=O)n(CC=C)c1=O,-1.56%,–
C=CC/C=C/C/C=C/C/C=C/C,-0.928%,–
O=C(Cn1ccnc1[N+](=O)[O-])NCCO,-0.18% [at 42.5 µM],–
